Screens deposited in PubChem by National Center for Advancing Translational Sciences (NCATS).
IMPase Li cell – cell-permeable IMPase inhibitors with lithium potentiation; CHO-M1 cells, IP1 TR-FRET (IP-One), carbachol + lithium; Potency, µM (top dose mostly 59.4 µM), for the others: at the top dose activity, negative = IMPase inhibition, hits mostly inhibitors; 210,000 tested, 0.35% active; AID 1457;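 note: IP1 builds up when IMPase is blocked and the TR-FRET signal falls; plate controls were basal vehicle for no effect and high inhibitor control for full effect; nearly all actives have a fitted effect of over 50% in size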
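Steps: plate 2000 CHO-M1 cells per well and culture 16–30 h; add compound and lithium; incubate 30 min, 37C; add d2-IP1 tracer and Eu cryptate anti-IP1 antibody in lysis buffer; read after 10 min at room temperature.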
NPSR antagonist – antagonists of human neuropeptide S receptor cAMP signaling; Potency, µM (highest dose often 38.3 µM), for inactives: top-dose activity change, negative = inhibition, most hits filed as inhibitors; Q6W5P4; AID 1461; CHO-NPSR cells, cAMP TR-FRET, antagonist mode; 220,000 tested, 1% active; note: % is set by controls: 0 for no effect and ±100 for the full control effect; nearly all actives have a fitted effect of over 50% in size
Target sequence (Q6W5P4 whole entry, looked up): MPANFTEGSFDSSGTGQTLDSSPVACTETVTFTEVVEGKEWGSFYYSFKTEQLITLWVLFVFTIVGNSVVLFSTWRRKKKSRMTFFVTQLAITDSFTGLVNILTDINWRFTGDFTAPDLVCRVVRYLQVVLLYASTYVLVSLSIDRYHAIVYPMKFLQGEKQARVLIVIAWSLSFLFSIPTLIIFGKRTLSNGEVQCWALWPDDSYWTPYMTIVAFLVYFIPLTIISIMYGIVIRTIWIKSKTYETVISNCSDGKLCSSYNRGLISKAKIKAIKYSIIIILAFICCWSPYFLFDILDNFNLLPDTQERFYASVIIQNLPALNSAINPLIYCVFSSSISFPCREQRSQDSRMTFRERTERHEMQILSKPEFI
HTT cytoprotect – cytoprotection in Huntington HTT-Q103 PC12 cell model; PC12 HTT-Q103 induced, cytoprotection, ATP luminescence, 40 h; Potency, µM (series often up to 56.4 µM), inactives show cytoprotection (ATP increase), hits mostly activators; AID 1471; 230,000 tested, 0.14% active; note: % of control where 0% means no effect; nearly all actives have a fitted effect of over 45% in size
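Rat PC12, Q103 Htt exon1-GFP fusion, ecdysone promoter; tebufenozide inducer 100 nM final; compound titration; qHTS, 1500 cells/well; ATPlite luminescent read.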
HttQ103 aggreg – mutant huntingtin aggregation inhibition; Potency, µM (highest dose often 46.1 µM), for the others: top-dose activity change, negative = inhibition, actives largely listed as inhibitors; 220,000 tested, 1.1% active; PC12 HttQ103-GFP aggregates, Acumen cytometry, 40 h; note: % is set by controls: 0 for no effect and ±100 for the full control effect; nearly all actives have a fitted effect of over 60% in size
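Ecdysone-promoter PC12 model expressing HTT exon 1 Q103 fused to GFP, induced by tebufenozide at 100 nM final. Compounds titrated; aggregates sized 1–25 µm scored on a 488 nm laser cytometer.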
ERK EGF block – inhibitors of EGF-stimulated ERK signaling pathway. Potency, µM (titrated, usually from 11.5 µM), inactives show top-dose activity change, negative = inhibition, usual class: inhibitors. HEK293-V1b, EGF-stimulated phospho-ERK AlphaScreen. 130,000 tested, 0.41% active. AID 1454;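 note: plate controls were stimulated vehicle wells for no effect and unstimulated vehicle basal for full effect; nearly all actives have a fitted effect of over 55% in size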
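Phospho-ERK1/2 measured by AlphaScreen (SureFire) after 5 min 25 nM EGF stimulation of V1b-expressing HEK293 cells preincubated 30 min at 37C with titrated compounds; data scaled to DMSO and EGF controls, Hill-fitted AC50.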
* hit, by the source's call; [ ] = remark or other dose. Rows were chosen to be rich in hits. Some 1.9% of all compounds tested hit in one or more screens of this group. Calls come from the whole dose curve; as a rule, active = well fitted curve in the direction sought with a large enough effect; inconclusive = small, poorly fitted or top-dose-only effect, or another doubt; inactive = no such curve, though single readings can be large; an effect the other way counts as inactive or inconclusive. Potency is the fitted concentration of half-maximal effect.

For COc1ncc2nc(-c3ccc(F)cc3)c(=O)n(CCc3ccccc3)c2n1 the results were IMPase Li cell 14µM* and HTT cytoprotect -4%.
Screening C=C1C(=O)O[C@@H]2[C@@H]1CC/C(C)=C\CC[C@@]1(C)O[C@H]21 returned IMPase Li cell -5%, HTT cytoprotect inconclusive, HttQ103 aggreg 14µM* and ERK EGF block -1%[25.7 µM].
For O=C1C=CC2=C3c4cc(O)c(O)cc4C[C@]3(O)COC2=C1 the results were IMPase Li cell 50%, HTT cytoprotect inconclusive and ERK EGF block inconclusive.
For O=C(Nc1ccc(Cl)c(Cl)c1)OCc1cncs1 the results were IMPase Li cell 13%[38.3 µM], NPSR antagonist 8%[46.1 µM], HTT cytoprotect 6% and HttQ103 aggreg 11µM*.
`COCC(C)NC(=O)CCS(=O)(=O)c1nc(-c2ccc(OC)cc2)cc(C(F)(F)F)n1` (centres undefined) gave IMPase Li cell -1%[38.3 µM], NPSR antagonist -21%[46.1 µM], HTT cytoprotect -23%[1.9 µM] and HttQ103 aggreg inconclusive.
Nc1cc(C(=O)O)c(N)c2c1C(=O)c1ccccc1C2=O was read as NPSR antagonist 3.2µM*, HTT cytoprotect -15%[10 µM], HttQ103 aggreg 5%[9.22 µM] and ERK EGF block 28µM*.
`CCOC(=O)c1nc2sc(C)c(C)c2c(=O)[nH]1` gave IMPase Li cell -9%[38.3 µM], NPSR antagonist -16%[46.1 µM], HTT cytoprotect 17% and HttQ103 aggreg -7%.
`O=S(=O)(Nc1nc2ccccc2nc1N1CCc2ccccc2C1)c1ccc(Br)cc1` gave IMPase Li cell 10%, NPSR antagonist -42%, HTT cytoprotect -38%[10 µM], HttQ103 aggreg 7.1µM* and ERK EGF block 3%.
For CC(=O)c1c(C)[nH]c(C(=O)COc2cc(C)ccc2C(C)C)c1C the results were IMPase Li cell 18%[38.3 µM], NPSR antagonist -14%[46.1 µM], HTT cytoprotect -13% and HttQ103 aggreg 1µM*.
For COc1cc(NC(=O)c2cc(-c3cccnc3)nc3ccc(Br)cc23)cc(OC)c1 the results were IMPase Li cell -19%, NPSR antagonist -49%, HTT cytoprotect 8%[10 µM], HttQ103 aggreg -7% and ERK EGF block -6%.
`CS(=O)(=O)n1nc(-c2ccc(Cl)cc2)nc1N` gave IMPase Li cell -4%, NPSR antagonist -7%, HTT cytoprotect 16%[10 µM], HttQ103 aggreg 18%[9.22 µM] and ERK EGF block -5%.
`CCN(CC)C(=O)c1sc2nc(-c3cccs3)cc(-c3ccc(Cl)cc3)c2c1N` gave IMPase Li cell inconclusive, NPSR antagonist -20%[46.1 µM], HTT cytoprotect -11% and HttQ103 aggreg 1%.
CC1CCCCN1CCCOC(=O)c1ccccc1 (centres undefined) was read as HTT cytoprotect 13% and HttQ103 aggreg -3%.
For Cc1ccc(C)c(NC(=O)c2ccccc2Sc2ccc([N+](=O)[O-])cc2Cl)c1 the results were IMPase Li cell 8%, NPSR antagonist -53%, HTT cytoprotect inconclusive, HttQ103 aggreg -10% and ERK EGF block 12%.
Screening Nc1ncn([C@@H]2O[C@H](CO)[C@@H](O)[C@H]2O)c(=O)n1 returned IMPase Li cell 2%, NPSR antagonist -5%[46.1 µM], HTT cytoprotect -111%, HttQ103 aggreg 13µM* and ERK EGF block 16%.
`Cc1ccc(-c2c(C#N)c(N)n(-c3ccc(C)cc3)c(=O)c2C#N)cc1` gave IMPase Li cell inconclusive, NPSR antagonist -11%[46.1 µM], HTT cytoprotect -4% and HttQ103 aggreg -11%.
For CCCCCCCC1=Cc2ccccc2C(CC(=O)c2ccccc2)N1C(=O)OC (centres undefined) the results were IMPase Li cell 0% and HTT cytoprotect -19%[10 µM].
`CC(=O)O[C@]1(C(C)=O)CC[C@H]2C3C=C(Cl)C4=CC(=O)[C@@H]5C[C@H]5[C@]4(C)C3CC[C@@]21C` (some centres undefined) gave IMPase Li cell 10%, NPSR antagonist 13µM* and ERK EGF block -1%.
CCOc1cccc(C2C(C(=O)c3ccc(C)o3)=C(O)C(=O)N2c2nccs2)c1 (centres undefined) was read as NPSR antagonist -17%[46.1 µM], HTT cytoprotect -16% and HttQ103 aggreg 9%.
O=C(O)C1CCC[C@@H]2[C@@H]3CC(CN12)[C@@H]1CCCCN1C3 (some centres undefined) was read as IMPase Li cell 4%, HTT cytoprotect 23% and ERK EGF block -8%.
Clc1cccc(NCc2nnc3n2CCCCC3)c1 was read as IMPase Li cell -1%, NPSR antagonist 27%, HTT cytoprotect 4µM*, HttQ103 aggreg -6% and ERK EGF block -14%.
For COc1ccccc1-c1cc(-c2ccccc2)nc(SC(C(N)=O)c2ccccc2)c1C#N (centres undefined) the results were IMPase Li cell 7.9µM*, NPSR antagonist inconclusive, HTT cytoprotect -6% and HttQ103 aggreg 11µM*.
For O=C(Nc1cccc(O)c1)c1cccc(S(=O)(=O)N2CCCC2)c1 the results were IMPase Li cell 18%[38.3 µM], NPSR antagonist -12%[46.1 µM], HTT cytoprotect 2.8µM* and HttQ103 aggreg -17%.
For COc1c2c(cc3c1C(CC(=O)c1c(O)c(OC)c4occc4c1OC)[N+](C)(C)CC3)OCO2 (centres undefined) the results were IMPase Li cell 19% and ERK EGF block 1%.
For Cc1sc2ncnc(N/N=C/c3ccccc3O)c2c1C the results were IMPase Li cell -8%, NPSR antagonist -8%, HTT cytoprotect -73%[10 µM], HttQ103 aggreg 2.5µM* and ERK EGF block 4%.
For COc1cc(/C=N/NC(=O)c2cccc([N+](=O)[O-])c2)cc(OC)c1O the results were IMPase Li cell 8%, NPSR antagonist -16%, HTT cytoprotect -33%, HttQ103 aggreg -3% and ERK EGF block -7%.
Cc1ccc(C(=O)Nc2nc(=O)n(C(=O)C3CC3)s2)cc1 was read as IMPase Li cell 0%, NPSR antagonist inconclusive and HttQ103 aggreg 23%.
c1ccc(-c2ccc(-c3ccc(C4=NCCN4)cc3)o2)cc1 was read as IMPase Li cell -9% and HTT cytoprotect 23%[10 µM].
CC(=O)c1cccc(NC(=O)c2ccc(OC3CSC3)cc2)c1 was read as IMPase Li cell -5%, NPSR antagonist 16%, HTT cytoprotect -39%, HttQ103 aggreg -9% and ERK EGF block inconclusive.
`COc1ccc(/C=C/c2c([N+](=O)[O-])c(=O)n(C)c(=O)n2C)cc1` gave IMPase Li cell -6%, NPSR antagonist -4%, HTT cytoprotect inconclusive, HttQ103 aggreg -20% and ERK EGF block inconclusive.
c1ccc(CNc2oc(-c3ccccc3)nc2-c2cccc3ccccc23)cc1 was read as IMPase Li cell 21%, HTT cytoprotect -12% and ERK EGF block -5%.
`COc1ccc(CN2CCC(N(CCc3ccccc3)Cc3ccccc3)CC2)c(OC)c1` gave IMPase Li cell 13%, NPSR antagonist 7.9µM*, HTT cytoprotect -31%, HttQ103 aggreg -10% and ERK EGF block 0%[57.5 µM].
